# MEKK2 WT-MEK5: modulators of MEK5 binding to wildtype MEKK2, primary screen, biochemical, multiplex bead flow cytometry, Alexa488-MEK5. Alexa488-MEK5 binding to MEKK2 WT; actives lie on both sides. AID 1531, 2009. Mitogen-activated protein kinase kinase kinase 2 (Homo sapiens), Q9Y2U5. hit rate 1.1% among 290,000. binding response (% of control), % at 10 µM; in the data active = binding response below about 67% or above about 130%
# MEKK2mut PB1 HTS: MEK5 binding signal on mutant MEKK2 PB1, primary screen, biochemical, multiplex bead flow cytometry, Alexa488-MEK5 | Alexa488-MEK5 binding to MEKK2 mutant | percent response, % at 10 µM | hit rate 0.35% among 290,000 | AID 1530, 2009; in the data active = percent response above about 24%, passing the limit was not always enough
# MEKK3 PB1 HTS: modulators of MEKK3-MEK5 PB1 binding, primary screen, biochemical, wildtype MEKK3, multiplex bead flow cytometry, Alexa488-MEK5. Mitogen-activated protein kinase kinase kinase 3 (Homo sapiens), Q99759. bead-based flow cytometry, Alexa488-MEK5 binding to MEKK3; actives lie on both sides; 0 = blocked by unlabeled MEK5, 100 = vehicle. binding response (% of control), % at 10 µM. hit rate 1.4% among 290,000. AID 1529, 2009;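 active = binding response more than 3 SD above or below the average of its plate-row segment, actives on both sides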;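 note: Alexa488 bead fluorescence after subtracting the streptavidin-only scavenger bead signal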
# GRK2 inh: compounds blocking aptamer binding on GRK2 – biochemical, human GRK2, bead flow cytometry, HTS, primary screen. FAM-aptamer displacement from GRK2. AID 488847, 2010. Beta-adrenergic receptor kinase 1 (Homo sapiens), P25098. hit rate 0.59% among 330,000. inhibition of aptamer binding, % at 10 µM;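 active = inhibition of aptamer binding above 40%, roughly 3 SD of noise, on plates passing a quality check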;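 note: median bead fluorescence of bound FAM aptamer so fluorescent compounds give negative values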
# Target sequence (P25098 whole entry, looked up): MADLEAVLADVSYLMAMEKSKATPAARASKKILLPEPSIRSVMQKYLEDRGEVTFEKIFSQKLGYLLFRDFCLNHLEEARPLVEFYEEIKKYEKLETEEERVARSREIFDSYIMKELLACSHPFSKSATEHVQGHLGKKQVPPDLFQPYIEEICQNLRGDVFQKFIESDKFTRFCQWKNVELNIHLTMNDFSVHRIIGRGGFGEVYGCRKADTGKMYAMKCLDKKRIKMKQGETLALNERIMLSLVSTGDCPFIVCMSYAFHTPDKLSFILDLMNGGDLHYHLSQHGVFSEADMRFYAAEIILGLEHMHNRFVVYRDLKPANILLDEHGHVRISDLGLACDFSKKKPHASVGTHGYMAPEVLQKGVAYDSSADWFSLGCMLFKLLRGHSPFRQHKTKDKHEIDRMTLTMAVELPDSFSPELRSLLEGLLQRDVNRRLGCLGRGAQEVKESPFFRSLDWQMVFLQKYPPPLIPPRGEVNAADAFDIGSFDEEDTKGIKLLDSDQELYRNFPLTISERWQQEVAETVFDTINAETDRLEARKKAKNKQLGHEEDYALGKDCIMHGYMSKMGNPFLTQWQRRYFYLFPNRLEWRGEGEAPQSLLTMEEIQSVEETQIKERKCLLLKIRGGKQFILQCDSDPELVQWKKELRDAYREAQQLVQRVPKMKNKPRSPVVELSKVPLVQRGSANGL
# An asterisk follows results filed as active; / = no result given; ! = not active in a repeat; [ ] = remark or other dose. A selection: hits, their analogues and other compounds. The true share with any hit is near 2.5%.
SMILES,MEKK2 WT-MEK5,MEKK2mut PB1 HTS,MEKK3 PB1 HTS,GRK2 inh
Cc1ccc(S(=O)(=O)CCC(=O)Oc2ccc3c(C)cc(=O)oc3c2)cc1,/,/,/,1
C=C(C)C(=O)Nc1cccc(C2=NOC3(C2)C[C@H](C(N)=O)N(C(=O)c2ccccc2C(=O)c2ccccc2)C3)c1 (stereo partly drawn),82,-22,85,91*
CCCC(CCC)C(=O)Nc1ccc2c(c1)N(C(=O)CN1CCN(C)CC1)c1ccccc1CC2,98,-6,93,0
COc1ccc(N=c2scc(-c3ccc(S(=O)(=O)N4CCOCC4)cc3)n2CCCO)cc1,3.0*[inhibitor],-36,2.0*[inhibitor],/
CC(=O)CCCCn1cnc2c1c(=O)n(C)c(=O)n2C,-14*!,-7,90,3
O=C(COC(=O)c1cccc(O)c1)NCc1ccc2c(c1)OCO2,91,-16,85,3
O=S(=O)(c1ccccc1)c1nnn2c1nc(NC1CCN(Cc3ccccc3)CC1)c1ccccc12,146*,32*,102,0
CC(C)(C)[C@H]1COC(=O)[C@H](NC(=O)OCC2c3ccccc3-c3ccccc32)C/C=C\C[C@@H](CC(=O)N[C@H](CO)Cc2ccccc2)C(=O)N1,/,/,/,97*
CCOC(=O)C1CCCN(C2=NC(=O)/C(=C/c3ccc(O)c(OCC)c3)S2)C1 (stereo not drawn),111,14,110,0
COc1ccc(CCN(C)C(=O)c2ccc(C)c(S(=O)(=O)N3CCCCC3)c2)cc1OC,/,/,/,0
CC(C)CC(=O)NC(=S)N(Cc1ccccc1)Cc1ccccc1,107,1,148*,12
N=c1n(CCN2CCCC2)c2ccccc2n1CC(O)c1ccc(Cl)c(Cl)c1 (stereo not drawn),152*,4,104,0
COc1ccc2[nH]c(=O)c(CN(Cc3cccs3)C(=S)Nc3ccccc3)cc2c1,-1.0*,-1,100,1
O=S(=O)(c1ccccc1)c1nnn2c1nc(NC1CCN(Cc3ccccc3)CC1)c1cc(Cl)ccc12,138*,33*,106,0
CN(CCCNC(=O)c1cc2c(Cl)nc3ccccc3c2s1)Cc1ccccc1,193*,44,110,0
CCCCCc1cc(=O)oc2c(C(CCN3CCN(c4ccccc4)CC3)c3ccc(N(C)C)cc3)c(OC)cc(OC)c12 (stereo not drawn),123,14,107,/
CC1CCCN(CCCNC(=O)c2cc3c(Cl)nc4ccccc4c3s2)C1 (stereo not drawn),189*,54*,106,0
C=C(C)C(=O)Nc1cccc(C2=NOC3(C2)C[C@@H](C(N)=O)N(C(=O)/C(C)=C/C)C3)c1 (stereo partly drawn),78,-10,91,94*
CCC1=NNc2cccc3c(OC)ccc1c23,72,-22,61,81*
COc1cccc(/C=C2\SC(=S)N(C(C(=O)O)c3ccccc3)C2=O)c1OC (stereo not drawn),-4.0*,1,98,1
CCN(CC)CCCNC(=O)CNC(=O)c1nn(-c2ccc(OC)c(OC)c2)c(=O)c2ccccc12,104,-2,101,2
O=c1c2c(-c3cccs3)csc2ncn1-c1ccccc1,15*,19,96,1
COC(=O)CN(c1cccc(C)c1)S(=O)(=O)c1ccccc1,105,8,101,3
O=C1CCCC2=C1C(c1ccncc1)c1c(nc(SCc3ccccc3)[nH]c1=O)N2 (stereo not drawn),/,/,/,8
COC/C=C/C1=CC2=CC(=O)C(C)(O)C(=O)C2=CO1 (stereo not drawn),90,-9,96,87*
SMILES,MEKK2 WT-MEK5,MEKK2mut PB1 HTS,MEKK3 PB1 HTS,GRK2 inh
COc1ccc(NC(=O)CSc2nc3c(sc4ccccc43)c(=O)n2CCCN2CCCC2)cc1,176*,39*,105,0
O=C1CCN(CCc2ccccc2)CCN1[C@H](CSc1ccccc1)Cc1ccccc1,112,1,101,6
COc1ccc(C(=O)c2sc(Nc3ccccc3)nc2C)cc1,135*,16,111,1
CCCCC(=O)NC(=S)Nc1nnn(CCC)n1,53,-18,43*[inhibitor],2
O/C(=C\c1nc2ccccc2nc1/C=C(\O)c1ccccc1)c1ccccc1,20*,9,81,10
O=C(Nc1ccccc1N1CCCCC1)c1ccc(-c2ccc(Cl)cc2)o1,106,0,141*,0
O=C(NCCCN1CCCC1)C1CCN(C(=O)c2cc3sccc3n2Cc2ccc(F)cc2)CC1,168*,28*,109,0
Cc1ccc(C(=O)Nc2nnc(CC(=O)N/N=C/c3ccc(O)c(O)c3)s2)cc1,91,-9,97,62*
Cc1ccc2oc(=O)c3cc(C(=O)NCCCN4CCN(C)CC4)sc3c2c1,113,7,108,1
CCCN(C(=O)Cn1ncc2c(=O)oc3ccccc3c21)c1cccc(C)c1,100,0,100,6
CCN(C(=O)CSc1nc2ccc(OC)cc2[nH]1)C1CCS(=O)(=O)C1 (stereo not drawn),/,/,/,1
CCN(CC)CCCNC(=O)CNC(=O)c1nn(-c2ccc(OC)cc2)c(=O)c2ccccc12,81,-15,92,0
Cc1[nH]c2ccccc2c1/C=C/C(=O)c1ccccc1,16*,180*,150*,0
C=C(C)CN(CC)C(=O)CCc1nnc(CCCc2ccccc2)o1,105,10,102,0
CCOC(=O)N1CCN(CC(O)COc2cc(C)ccc2C(C)C)CC1 (stereo not drawn),90,-4,89,0
Cc1onc(C(=O)Nc2ccccc2C(F)(F)F)c1[N+](=O)[O-],0.0*[inhibitor],-21,1.0*[inhibitor],3
COc1cc(C(C2=C(O)CC(C)(C)CC2=O)C2C(=O)CC(C)(C)CC2=O)cc(OC)c1OC (stereo not drawn),99,-3,99,1
Cc1ccc(C)c2nc3sc(C(=O)N4CCOCC4)c(N)c3cc12,90,-9,99,5
O=C(/C=C/Nc1ccc([N+](=O)[O-])cc1)c1ccc(Br)cc1,101,0,116,46*
CC(=O)N1CCc2c(sc(NC(=O)Cc3ccc(C)cc3C)c2C#N)C1,99,7,98,3
O=[N+]([O-])c1ccc(/C=C2\CCC(C3=CCCC3)=C2N2CCOCC2)cc1,1.0*,2,101,10
Cc1[nH]c2ccccc2c1/C=N/NC(=O)c1ccccc1,103,2,103,2
CCN(C[C@H]1N[C@@](Cc2ccccc2)(C(=O)OC)[C@H]2C(=O)N(Cc3ccccc3)C(=O)[C@@H]12)S(=O)(=O)c1ccc(C)cc1,/,/,/,6
Cc1ccccc1C(=O)c1cccn1CC(=O)NCc1ccc(Cl)cc1,96,-3,94,0
CN(C)CCC(O)c1ccccc1 (stereo not drawn),-4.0*,2,93,0
Cc1ccc2cc(C3CC(c4cccs4)=NN3S(C)(=O)=O)c(Cl)nc2c1 (stereo not drawn),-4.0*,5,97,15
O=C(CCl)Nc1cc(-c2ccccc2)nn1-c1ccccc1,102,-1,98,1
Cc1ccc(NC(=S)N(CCCN2CCCC2)Cc2cccn2Cc2ccc(Cl)cc2)cc1C,228*,74*,108,0

# Screens (PubChem BioAssay)
